Results from PubChem BioAssay AID1159580 (chemical genetic matrix, 2015).
Hit rate of the full screen: of about 5,500 compounds, about 2,000 (36%) were called active. Roughly 18% stayed inconclusive and do not appear here. No stated cut-off is given here; in the data, active means normalized growth mostly below about 0.91 (no sharp cut-off); inconclusive means no clear call, values can overlap the other calls; inactive means mostly above about 0.92. The list shows a part of the results.

Experiment: chemical genetic growth profiling, strain panel (AID 1159580);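 further: tested at 20 µM; growth read once vehicle control cultures reached saturation at 30 °C; 1 = growth at the plate median or of vehicle wells; lower values mean less growth of the strain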
Conditions: growth OD

Measured: normalized growth

CCn1cc(C(=O)O)c(=O)c2cnc(N3CCCC3)nc21
active: S. cerevisiae deletion strains, locus YLR262C, strain YPT6 (second series), active compounds read low 0.789
inactive: S. cerevisiae deletion strains, locus YKL009W, strain mrt4, active compounds read low 0.987 | S. cerevisiae deletion strains, locus YKL068W, active compounds read low 1 | S. cerevisiae deletion strains, locus YKL085W, strain MDH1 (second series), active compounds read low 0.998 | S. cerevisiae deletion strains, locus YKL085W, strain MDH1, active compounds read low 0.998 | S. cerevisiae deletion strains, locus YKL160W, strain elf1, active compounds read low 0.975 | S. cerevisiae deletion strains, locus YKL190W, strain CNB1, active compounds read low 1 | S. cerevisiae deletion strains, locus YKR001C, strain vps1, active compounds read low 0.943 | S. cerevisiae deletion strains, locus YKR026C, strain gcn3, active compounds read low 1.02 | S. cerevisiae deletion strains, locus YKR091W, strain srl3, active compounds read low 1 | S. cerevisiae deletion strains, locus YLL001W, strain dnm1, active compounds read low 1.02 | S. cerevisiae deletion strains, locus YLL026W, active compounds read low 1 | S. cerevisiae deletion strains, locus YLL041C, strain sdh2, active compounds read low 0.993 | S. cerevisiae deletion strains, locus YLR027C, strain aat2, active compounds read low 0.996 | S. cerevisiae deletion strains, locus YLR039C, strain RIC1, active compounds read low 0.935 | S. cerevisiae deletion strains, locus YLR058C, strain SHM2, active compounds read low 1.01 | S. cerevisiae deletion strains, locus YLR102C, strain apc9, active compounds read low 1 | S. cerevisiae deletion strains, locus YLR113W, strain HOG1, active compounds read low 0.986 | S. cerevisiae deletion strains, locus YLR221C, strain rsa3, active compounds read low 0.994 | S. cerevisiae deletion strains, locus YLR258W, strain gsy2, active compounds read low 1.02 | S. cerevisiae deletion strains, locus YLR262C, strain YPT6, active compounds read low 0.904 | S. cerevisiae deletion strains, locus YLR268W, strain sec22, active compounds read low 0.972 | S. cerevisiae deletion strains, locus YLR320W, strain mms22, active compounds read low 1.03 | S. cerevisiae deletion strains, locus YLR330W, strain CHS5, active compounds read low 1.01 | S. cerevisiae deletion strains, locus YLR342W, strain FKS1 (second series), active compounds read low 1.04 | S. cerevisiae deletion strains, locus YLR342W, strain FKS1, active compounds read low 1 | S. cerevisiae deletion strains, locus YLR357W, strain rsc2, active compounds read low 1.01 | S. cerevisiae deletion strains, locus YLR370C, strain arc18, active compounds read low 0.981 | S. cerevisiae deletion strains, locus YLR371W, strain rom2, active compounds read low 0.998 | S. cerevisiae deletion strains, locus YLR384C, strain iki3, active compounds read low 1.01 | S. cerevisiae deletion strains, locus YLR418C, strain cdc73, active compounds read low 1.09 | S. cerevisiae deletion strains, locus YML016C, strain PPZ1, active compounds read low 0.999 | S. cerevisiae deletion strains, locus YML032C, strain rad52, active compounds read low 0.999 | S. cerevisiae deletion strains, locus YML120C, strain ndi1, active compounds read low 0.981 | S. cerevisiae deletion strains, locus YML124C, strain tub3, active compounds read low 0.993 | S. cerevisiae deletion strains, locus YMR058W, strain fet3, active compounds read low 1 | S. cerevisiae deletion strains, locus YMR078C, strain ctf18, active compounds read low 1 | S. cerevisiae deletion strains, locus YMR125W, strain sto1, active compounds read low 1.01 | S. cerevisiae deletion strains, locus YMR129W, active compounds read low 1 | S. cerevisiae deletion strains, locus YMR205C, strain PFK2, active compounds read low 1.06 | S. cerevisiae deletion strains, locus YMR223W, strain ubp8, active compounds read low 0.98 | S. cerevisiae deletion strains, locus YMR231W, strain pep5, active compounds read low 1 | S. cerevisiae deletion strains, locus YMR263W, strain SAP30, active compounds read low 1.01 | S. cerevisiae deletion strains, locus YMR307W, strain GAS1, active compounds read low 1.06 | S. cerevisiae deletion strains, locus YNL067W, strain RPL9B, active compounds read low 0.998 | S. cerevisiae deletion strains, locus YNL071W, strain lat1, active compounds read low 1 | S. cerevisiae deletion strains, locus YNL128W, strain TEP1, active compounds read low 1.05 | S. cerevisiae deletion strains, locus YNL153C, strain GIM3, active compounds read low 0.996 | S. cerevisiae deletion strains, locus YNL183C, strain NPR1, active compounds read low 0.924 | S. cerevisiae deletion strains, locus YNL209W, strain ssb2, active compounds read low 0.993 | S. cerevisiae deletion strains, locus YNL233W, strain BNI4, active compounds read low 1.02 | S. cerevisiae deletion strains, locus YNL248C, strain rpa49, active compounds read low 0.956 | S. cerevisiae deletion strains, locus YNL250W, strain rad50, active compounds read low 0.996 | S. cerevisiae deletion strains, locus YNL271C, strain bni1, active compounds read low 1.02 | S. cerevisiae deletion strains, locus YNL298W, strain CLA4, active compounds read low 1 | S. cerevisiae deletion strains, locus YNL307C, strain MCK1, active compounds read low 1.03 | S. cerevisiae deletion strains, locus YNL322C, strain KRE1 (second series), active compounds read low 1 | S. cerevisiae deletion strains, locus YNL322C, strain KRE1, active compounds read low 0.999 | S. cerevisiae deletion strains, locus YNR049C, strain mso1, active compounds read low 0.984 | S. cerevisiae deletion strains, locus YNR052C, strain pop2, active compounds read low 0.961 | S. cerevisiae deletion strains, locus YOL006C, strain TOP1, active compounds read low 1.06 | S. cerevisiae deletion strains, locus YOL012C, strain htz1 1.62 | S. cerevisiae deletion strains, locus YOL147C, strain pex11, active compounds read low 0.998 | S. cerevisiae deletion strains, locus YOR001W, strain rrp6, active compounds read low 0.958 | S. cerevisiae deletion strains, locus YOR061W, strain CKA2, active compounds read low 1 | S. cerevisiae deletion strains, locus YOR069W, strain VPS5, active compounds read low 1 | S. cerevisiae deletion strains, locus YOR070C, strain gyp1, active compounds read low 1.01 | S. cerevisiae deletion strains, locus YOR080W, strain dia2, active compounds read low 1.01 | S. cerevisiae deletion strains, locus YOR083W, strain WHI5, active compounds read low 0.968 | S. cerevisiae deletion strains, locus YOR106W, strain vam3, active compounds read low 0.936 | S. cerevisiae deletion strains, locus YOR136W, strain idh2, active compounds read low 0.999 | S. cerevisiae deletion strains, locus YOR144C, strain elg1, active compounds read low 0.988 | S. cerevisiae deletion strains, locus YOR184W, strain ser1, active compounds read low 0.978 | S. cerevisiae deletion strains, locus YOR231W, strain MKK1, active compounds read low 0.983 | S. cerevisiae deletion strains, locus YOR265W, strain rbl2, active compounds read low 1.01 | S. cerevisiae deletion strains, locus YOR270C, strain vph1, active compounds read low 1.02 | S. cerevisiae deletion strains, locus YOR290C, strain snf2, active compounds read low 0.994 | S. cerevisiae deletion strains, locus YOR316C, strain cot1, active compounds read low 1 | S. cerevisiae deletion strains, locus YPL051W, strain arl3, active compounds read low 0.981 | S. cerevisiae deletion strains, locus YPL055C, strain LGE1, active compounds read low 1.02 | S. cerevisiae deletion strains, locus YPL078C, strain atp4, active compounds read low 0.974 | S. cerevisiae deletion strains, locus YPL106C, strain sse1, active compounds read low 1.03 | S. cerevisiae deletion strains, locus YPL240C, strain hsp82, active compounds read low 0.986 | S. cerevisiae deletion strains, locus YPL241C, strain CIN2, active compounds read low 1.01 | S. cerevisiae deletion strains, locus YPL256C, strain CLN2, active compounds read low 0.98 | S. cerevisiae deletion strains, locus YPR119W, strain clb2, active compounds read low 0.996 | S. cerevisiae deletion strains, locus YPR141C, strain kar3, active compounds read low 1 | S. cerevisiae deletion strains, locus YPR163C, strain tif3, active compounds read low 1.02 | S. cerevisiae deletion strains, locus YPR167C, strain met16, active compounds read low 0.986 | S. cerevisiae deletion strains, strain wtn01, active compounds read low 0.987 | S. cerevisiae strains, strain wild type, active compounds read low 1.01
